Assay outcomes: PubChem BioAssay, National Center for Advancing Translational Sciences (NCATS)
RXFP1 antag: qHTS Assay for Antagonists of the Relaxin Receptor RXFP1. 0.59% of 350,000 active. Relaxin receptor 1 (Homo sapiens), Q9HBX9. HEK293-RXFP1, relaxin-stimulated cAMP HTRF, 30 min; hits give low values. activity change, negative = inhibition, % at 57.5 µM;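 active = activity change of -60% or lower, but not beyond a set lower limit; inconclusive = change between -60% and -40%, or beyond the set limit; inactive = change above -40%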; note: % is set by controls: 0 for no effect and ±100 for the full control effect
Target sequence (Q9HBX9 whole entry, looked up): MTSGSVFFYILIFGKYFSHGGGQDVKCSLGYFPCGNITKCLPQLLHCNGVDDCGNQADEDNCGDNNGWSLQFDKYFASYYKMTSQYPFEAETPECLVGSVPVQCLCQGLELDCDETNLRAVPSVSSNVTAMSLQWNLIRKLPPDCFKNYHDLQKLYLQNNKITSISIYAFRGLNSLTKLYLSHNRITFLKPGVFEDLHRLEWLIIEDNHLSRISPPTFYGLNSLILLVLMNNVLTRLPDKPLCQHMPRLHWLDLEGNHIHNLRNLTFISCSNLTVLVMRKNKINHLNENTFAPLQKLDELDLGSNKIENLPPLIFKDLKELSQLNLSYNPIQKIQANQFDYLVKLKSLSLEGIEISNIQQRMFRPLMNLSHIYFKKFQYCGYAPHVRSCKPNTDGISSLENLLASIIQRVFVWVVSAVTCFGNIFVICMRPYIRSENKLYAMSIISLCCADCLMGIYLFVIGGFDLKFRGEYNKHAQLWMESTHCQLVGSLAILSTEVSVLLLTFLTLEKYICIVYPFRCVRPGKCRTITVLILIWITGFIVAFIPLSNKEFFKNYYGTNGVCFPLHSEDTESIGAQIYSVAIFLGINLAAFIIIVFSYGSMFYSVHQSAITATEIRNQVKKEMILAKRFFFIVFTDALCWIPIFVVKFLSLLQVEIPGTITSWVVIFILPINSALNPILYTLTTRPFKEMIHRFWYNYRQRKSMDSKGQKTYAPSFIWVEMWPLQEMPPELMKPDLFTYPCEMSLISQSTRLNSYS
NPSR antagonist: qHTS Assay for Antagonists of the Neuropeptide S Receptor: cAMP Signal Transduction. CHO-NPSR cells, cAMP TR-FRET, antagonist mode. 1% of 220,000 active. Potency, µM (series often up to 38.3 µM), for inactives: top-dose activity change, negative = inhibition, actives largely listed as inhibitors. AID 1461, 2008. Q6W5P4; note: potency is the fitted concentration of half-maximal effect; % is set by controls: 0 for no effect and ±100 for the full control effect; nearly all actives have a fitted effect of over 50% in size
IL2 activator: qHTS of IL-2 Activators | activation, % (series mostly up to about 46 µM) | IL-2 activation reporter assay, cell-based qHTS; stimulated with anti-CD3/CD4/CD28 beads; in transgenic mouse T cells | 0.065% of 360,000 active; in the data active = activation above about 50%; inconclusive = mostly about 30% to 49%; note: 0% is about no effect
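Unstimulated transgenic mouse T cells preincubated 60 min with compound, then stimulated with anti-CD3/anti-CD4-coated beads plus anti-CD28 for 18 h at 37 degrees C. IL-2 response read as EGFP and DsRed fluorescence by plate cytometry.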
Giardia killer: Small Molecules that selectively kill Giardia lamblia: qHTS | Giardia lamblia trophozoite viability | activity change, % at 7.66 µM, hits read low | 0.15% of 340,000 active | AID 540267, 2011; in the data active = activity change below about -80%; inconclusive = between about -30% and that limit;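 note: parasites exposed to compound for two days anaerobically before the ATP read; % is set by controls: 0 for no effect and ±100 for the full control effect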
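Luminescent ATP signal served as the viability read-out, measured 15-30 min after adding ATP detection reagent to trophozoites that had been incubated with compounds for 48 hrs at 37 deg C anaerobically at 100 cells/well.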
BRCA1 expr act: qHTS Assay to Identify Small Molecule Activators of BRCA1 Expression; MCF7-BRCA1-FFLuc reporter, luminescence, 48 h; response scale: scaled: vehicle 0%, 10 µM genistein 100%; Potency, µM (doses to about 46.1 µM), for the others: top-dose activation, most hits filed as activators; 1.1% of 380,000 active; AID 624202, 2012; note: potency is the fitted concentration of half-maximal effect; nearly all actives have a fitted effect of over 80% in size
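Cells: MCF7-BRCA1-FFLuc, 2000/well. Exposure: 48 h, 37 °C, 5% CO2. Read: luminescence, 15 min post-substrate. Controls: genistein 10 microM (maximal activation), DMSO (neutral).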
RXFP1 agonist: qHTS Assay for Agonists of the Relaxin Receptor RXFP1 | Relaxin receptor 1 (Homo sapiens), Q9HBX9 | HEK293T-RXFP1 cAMP TR-FRET, 30 min; response scale: percent of porcine relaxin response, buffer zero | Potency, µM (top dose mostly 57.5 µM), without a hit: top-dose activation, hits mostly activators | 0.3% of 370,000 active; note: potency is the fitted concentration of half-maximal effect; % is set by controls: 0 for no effect and ±100 for the full control effect; nearly all actives have a fitted effect of over 60% in size
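HEK293 cells stably expressing RXFP1, treated 30 min at 37C with compounds plus PDE4 inhibitor Ro 20174; cAMP measured by HTRF TR-FRET. Normalized to buffer and 29 nM porcine relaxin; EC50 by Hill fit.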
* = called active by the depositor; ? = inconclusive; . = no result given; [ ] = remark or other dose. Only some compounds are listed: those with a hit (about 1.9% of all), similar ones and a draw of the others. Unless noted, calls come from the whole dose curve; as a rule, active = well fitted curve in the direction sought with a large enough effect; inconclusive = small, poorly fitted or top-dose-only effect, or another doubt; inactive = no such curve, though single readings can be large; an effect the other way counts as inactive or inconclusive.

SMILES | RXFP1 antag | NPSR antagonist | IL2 activator | Giardia killer | BRCA1 expr act | RXFP1 agonist
Cc1cc(C)c(NC(=O)c2sc3nc(C)cc(C)c3c2NC(=O)c2ccccc2)c(C)c1 | -21 | . | . | . | . | 0%
Cc1ccc(O)c(N=Cc2cc(Cc3ccccc3)cc([N+](=O)[O-])c2O)c1 | ? | -17% | -1 | -6 | -79% | -1%
CC(C)OCCCNC1=C(Cl)C(=O)c2ccccc2C1=O | 9 | 10µM* | -4 | -9 | ? | -1%
Cc1c(Cl)cccc1Nc1nc(N)nc(CSc2ncccn2)n1 | -10 | -21%[46.1 µM] | 0 | 1 | 10µM* | 2%
O=S1(=O)C=C(Sc2nc3ccccc3s2)c2ccccc21 | ? | 10µM* | -2 | -20 | -114% | 0%
Oc1ccc(/C=N/N2CCN(C3c4ccccc4-c4ccccc43)CC2)cc1O | -4 | 10µM* | -1 | 5 | -33% | -2%
COCCNc1c(-c2ccc(OC)c(OC)c2)nc2ccc(Cl)cn12 | -3 | -1% | 1 | 2 | 6% | 0%
O=C(NCC1CC1)NC(=O)c1c(F)cccc1Cl | 5 | -15% | 2 | -11 | 41% | -1%
Cc1ccc2oc3c(c(=O)c2c1)C(c1ccccc1F)N(c1ccccn1)C3=O (stereo not given) | 2 | . | . | . | . | 3%
Nn1c(SCc2ccccc2F)nnc1-c1cccnc1 | 2 | 23% | 4 | 18 | 8.9µM* | 0%
Cc1cccc(CSc2ccc(-c3ccco3)nn2)c1 | -14 | -15% | 0 | -3 | ? | 4%
CCN1/C(=C/c2ccc3cc(C)ccc3[n+]2CC)Sc2ccccc21 | -17 | 10µM* | 90* | 29 | -67% | 26%
Cc1cc(Br)c2nc3c(c(C(=O)O)c2c1)CCCCC3 | 52 | 1µM* | -1 | 14 | 33% | 2.2µM*
N#C/C(=C\c1cccc(Oc2ccccc2)c1)C(=O)N1CCOCC1 | -102* | -28% | -6 | 10 | -7% | 0%
Cc1c(CC(=O)NC(C)C)c(=O)oc2cc3c(cc12)CCC(C)(C)O3 | -3 | . | -1 | -7 | 11µM* | 3%
COc1ccc(SCC(CC(C)C)N2CCN(CCc3ccccc3)CCC2=O)cc1 (stereo not given) | . | . | . | -2 | . | .
Cc1cc(C)c(OCCNCc2ccccc2)c(C)c1 | -16 | . | 3 | 7 | -13% | 0%
O=C(CN1C(=O)CCC1=O)c1ccc(-c2ccccc2)cc1 | 0 | 17% | 1 | 7 | 13µM* | -2%
NS(=O)(=O)c1ccc(S(=O)(=O)N2CCN(c3nc(-c4cccs4)nc4ccccc34)CC2)cc1 | . | . | . | 6 | -28% | .
Cc1ccc(NC(=O)CCc2ccccc2)cc1C | 0 | . | 2 | . | 13µM* | .
CCn1cc(C(=O)NCc2cccc(F)c2)c(=O)c2cc(F)c(N3CCN(C(=O)c4ccco4)CC3)cc21 | -12 | 10µM* | -1 | -7 | -84% | 0%
CCOCCc1nnc(NC(=O)C(=O)c2cc(C)n(-c3cccc(C)c3)c2C)s1 | -12 | . | . | . | . | -3%
COc1cc(OC)c(/C=C/c2ccc3ccccc3[n+]2C)c(OC)c1 | . | . | . | . | -70% | .
O=C(NNc1ccccc1)c1sc2ccccc2c1Cl | . | . | . | -12 | 3% | .
CC(/C=N/NC(=O)CSc1ccccn1)=C\c1ccc(C(C)C)cc1 | -8 | -24% | 1 | 10 | ? | 2%
SMILES | RXFP1 antag | NPSR antagonist | IL2 activator | Giardia killer | BRCA1 expr act | RXFP1 agonist
CC(C)c1ccccc1-n1c(SCc2cc(=O)oc3ccc4ccccc4c23)nnc1-c1cccnc1 | 7 | 10µM* | 0 | -5 | -91% | 0%
CCOC(=O)c1cc(OCc2csc(-c3ccccc3)n2)cc(C(=O)OCC)c1 | . | . | . | . | 3% | .
Clc1cccc(CSc2ccc(-c3ccco3)nn2)c1 | -12 | -49% | 2 | -1 | 62% | 5%
CCOC(=O)c1sc(NC(=O)CCC(=O)O)nc1C | -85* | 12% | 0 | -15 | -1% | 0%
COc1ccc2nc(N=Nc3ccc(N(C)C)cc3)sc2c1 | 3 | -8%[46.1 µM] | -3 | -82* | 18% | 0%
CCn1c(SC(C)C(=O)NCc2ccco2)nnc1-c1ccccc1 (stereo not given) | . | . | . | . | 0% | .
Cc1c(N)ccc(-n2nc3ccccc3n2)c1C | 6 | . | -2 | -4 | 11µM* | .
CCCCOc1ccccc1C1CC(=O)Nc2ccc3ccccc3c21 (stereo not given) | -30 | . | . | . | . | 2%
CCCN1CNc2c(c(=O)[nH]c(=S)n2CCc2ccc(Cl)cc2Cl)C1 | . | . | . | -12 | -5% | .
CCc1ccc(Cc2cnc(NC(=O)C3=NCCN3)s2)cc1 | -116* | -3% | -4 | 7 | 9% | -3%
CCC(C(=O)NCCCN1CCOCC1)n1c2ccccc2c2nc(=O)cc(C)n21 (stereo not given) | -70* | . | -2 | -8 | 0% | 0%
C=CCn1cc(/C=N/Nc2nc3ccccc3[nH]2)c2ccccc21 | -38 | 10µM* | -6 | 22 | -46% | 3%
O=C(CSc1ncc2c(n1)-c1ccc(Cl)cc1N(Cc1ccccc1)S2(=O)=O)Nc1ccc(F)c(F)c1 | -7 | . | . | . | . | 12%
CCC(Sc1ccc2nnc(-c3ccc(F)cc3)n2n1)C(=O)OC (stereo not given) | 24 | -17%[46.1 µM] | 0 | 22 | -1% | 9%
Cc1cc(N)ccc1-n1nc2ccccc2n1 | 8 | . | 1 | -15 | 2% | .
c1coc(-c2nc(-c3ccncc3)no2)c1 | 4 | -5%[46.1 µM] | 0 | 33 | 3.2µM* | 1%
O=C(/C=C/c1ccccc1[N+](=O)[O-])c1ccccc1Br | -72* | -48% | -1 | 22 | -95% | 0%
Cc1ccc(O)c(N=CC2=C(O)c3ccccc3C2=O)c1 | 18 | ? | -2 | -7 | -31% | 28µM*
Clc1ccc(Nc2nnc(Cc3ccncc3)c3ccccc23)cc1 | -22 | . | . | . | . | .
COc1ccc(/C=C2/SC(=S)N(CCCC(=O)Nc3ccc(O)cc3)C2=O)cc1OC | -10 | . | 85* | 10 | -69% | 4%
O=C(CSc1n[nH]c(-c2ccccc2)n1)c1ccccc1 | . | -18%[46.1 µM] | -3 | -13 | 62% | -1%
CC1(C)CC(=O)c2c(O)cc(OCc3ccc(Br)cc3)cc2O1 | 6 | -18%[46.1 µM] | 0 | 14 | 3.5µM* | 4%
COc1ccc(C(=O)C[n+]2ccc(Cl)c3ccc(Cl)cc32)cc1 | . | . | . | . | 7% | .
Cc1nc(-c2ccc(NC(=O)Cc3ccccc3)cc2)cs1 | -21 | . | -3 | 1 | 8.9µM* | -4%
